“And” between values parts separate entries of the source, which are not always exact repeats. Equal entries are not always repeated. Inconclusive results are not listed. The source made the active and inactive calls.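 How the source made its calls, unless noted: active means compounds killing one labelled cell type while sparing the other, by normalised counts and ratio limits, not self-fluorescent; inactive means the rest.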
How the values were obtained:
[1] = stimulators of insulin release from INS-1E, primary screen, cell-based, 5 mM glucose, NPC library (AID 1117329;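 active means compound raises insulin release from rat beta cells at 5 mM glucose, no numeric limit stated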); settings: rat INS-1E insulin secretion, at 10 µM, stronger effect = higher value
[2] = growth inhibition of GSK3B-pretreated HCT116 cells – cell-based, CellTiter-Glo, 0.2 to 20 µM (AID 1117336;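 active means compounds lowering colon cancer cell viability after pretreatment blocking the GSK3B kinase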); settings: HCT116 viability after GSK3B inhibitor, at 20 µM, stronger effect = higher value
[3] = inhibition of endothelial tube formation, primary screen, imaging, VEGF stimulated, CD31 staining, tube area, NPC library (AID 1117340;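 active means compound that reduces growth-factor-driven endothelial tube area in a mixed cell culture, no cutoff stated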); settings: VEGF-stimulated ADSC/ECFC co-culture, at 10 µM, stronger effect = higher value
[4] = GLP1 release stimulators, primary, NCI-H716, NPC library (AID 1117341;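 active means compound raises GLP1 secretion from the human gut endocrine cells, with no numeric limit stated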); settings: NCI-H716 cells, at 10 µM, stronger effect = higher value
[5] = HCT116 colon cancer cell growth inhibition, primary screen, CellTiter-Glo luminescence, NPC library (AID 1117342;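 active means compounds that lower survival of HCT116 colon cancer cells in the luminescence readout, no numeric limit stated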); settings: at 20 µM (top of the series)
[6] = reduced SW480 viability measured with CellTiter-Glo, NPC library, primary (AID 1117343;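 active means compounds that lower viability of the colon cancer cells in the luminescence readout, with no numeric limit stated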); settings: CellTiter-Glo luminescence; at 20 µM (top of the series)
[7] = NPC library primary testing for decreased DLD-1 cell viability via CellTiter-Glo (AID 1117346;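 active means compounds that lower survival of DLD-1 colon cancer cells in the luminescence readout, no cutoff given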); settings: DLD-1 viability, CellTiter-Glo luminescence; at 20 µM (top of the series)
[8] = molecular target: 6-phosphogluconate dehydrogenase, decarboxylating (Homo sapiens) (UniProt P52209); assay: inhibition of human phosphogluconate dehydrogenase – biochemical, recombinant enzyme, NADPH absorbance, primary screen (AID 1159550;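 active means at least 20% inhibition of 6-phosphogluconate dehydrogenase activity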); settings: recombinant 6PGD, NADPH absorbance 341 nm; at 10 µM; stronger effect = higher value
[9] = EMT-state selective cytotoxicity in co-culture – imaging, PC-3E GFP, TEM4-18 mCherry, primary screen (AID 1345086); settings: PC-3E GFP / TEM4-18 mCherry co-culture, imaging cell counts, at 1 µM; for red/green cell ratio (normalised): actives lie on both sides, counts scaled to control wells, 1 = unselective;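 on all read-outs here: cells exposed to compound for 72 h before imaging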;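 on red/green cell ratio (normalised): normalised mesenchymal count divided by normalised epithelial count so high means epithelial killing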
[10] = tested on: Aerobactin synthetase IucA (Klebsiella pneumoniae); assay: inhibition of K. pneumoniae IucA enzyme – biochemical, Tocris library, absorbance (AID 1345561; call rule not given here;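 further: 100% = enzyme without compound and 0% = no enzyme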); settings: purified IucA enzyme assay, absorbance (OD) read-out; stronger effect = lower value;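 tested at 8 µM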
[11] = viability loss in pontine glioma line – cell-based, SU-DIPG-XVII, MIPE5.0, CellTiter-Glo, qHTS, dose response (AID 1347060; cut-off not given, nearly all actives have AC50 up to about 26 µM;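 on AC50: cells exposed to compound for 48 hours before viability readout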); settings: CellTiter-Glo ATP luminescence
[12] = viability loss in pontine glioma line – cell-based, SU-DIPG-XIII, MIPE4.0, CellTiter-Glo, qHTS, dose response (AID 1347061; cut-off not given, nearly all actives have AC50 up to about 37 µM;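 further: cells exposed to compound for 48 hours before readout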); settings: CellTiter-Glo ATP luminescence
[13] = viability loss in pontine glioma line – cell-based, JHH-DIPG-1, MIPE4.0, CellTiter-Glo, qHTS, dose response (AID 1347062; cut-off not given, nearly all actives have AC50 up to about 27 µM); settings: JHH-DIPG-1 viability, CellTiter-Glo ATP luminescence
[14] = viability loss in pontine glioma line – cell-based, SU-DIPG-IV, MIPE4.0, CellTiter-Glo, qHTS, dose response (AID 1347063; cut-off not given, nearly all actives have AC50 up to about 30 µM;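 further: compound exposure lasted 48 hours before the viability readout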); settings: CellTiter-Glo ATP luminescence
[15] = viability loss in pontine glioma line – cell-based, SU-DIPG-XIII, MIPE5.0, CellTiter-Glo, qHTS, dose response (AID 1347064; cut-off not given, nearly all actives have AC50 up to about 23 µM;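 on AC50: cells exposed to compound for 48 hours before the viability read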); settings: CellTiter-Glo ATP luminescence
[16] = measured here: epithelial PC-3E GFP cell survival
[17] = measured here: mesenchymal TEM4-18 mCherry cell survival

Sequence of 6-phosphogluconate dehydrogenase, decarboxylating (Homo sapiens) (P52209 whole entry, looked up): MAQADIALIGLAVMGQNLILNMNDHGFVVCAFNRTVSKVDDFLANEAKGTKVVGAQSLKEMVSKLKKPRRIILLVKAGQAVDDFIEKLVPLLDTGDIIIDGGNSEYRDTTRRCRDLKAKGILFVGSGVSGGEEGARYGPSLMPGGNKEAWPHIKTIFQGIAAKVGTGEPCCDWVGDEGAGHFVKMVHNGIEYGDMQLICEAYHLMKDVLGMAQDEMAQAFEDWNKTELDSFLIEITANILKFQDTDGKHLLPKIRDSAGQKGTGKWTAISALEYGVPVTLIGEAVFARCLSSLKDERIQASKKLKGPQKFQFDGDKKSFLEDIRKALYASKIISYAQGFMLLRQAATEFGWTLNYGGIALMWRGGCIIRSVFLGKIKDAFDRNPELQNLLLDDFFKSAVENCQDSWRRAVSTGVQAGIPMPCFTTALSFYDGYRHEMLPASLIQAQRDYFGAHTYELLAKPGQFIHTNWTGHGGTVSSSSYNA

CC1=NN(c2ccccc2)C(=O)C1
1.01: normalised cell number [9, 17]
inactive: insulin secretion stimulation [1] -2.2% | viability decrease [2] 10.2% | tube area decrease [3] 6.7% | GLP1 secretion stimulation [4] 3.5% | inhibition of viability [5] 2.1% | viability decrease (inhibition) [6] 33.2% | viability decrease (inhibition) [7] 12.2% | inhibition [8] 13.6% | red/green cell ratio (normalised) [9] 0.88 | remaining activity [10] 85.6% | outcome [11] | outcome [12] | outcome [13] | outcome [14] | outcome [15]
1.15: normalised cell number [9, 16]

COC(=O)Nc1nc2ccc(C(=O)c3cccs3)cc2[nH]1
0.15: normalised cell number [9, 16]
inactive: insulin secretion stimulation [1] -0.3% | GLP1 secretion stimulation [4] -3.1% | viability decrease (inhibition) [6] 22.9% | inhibition [8] -7.55% | red/green cell ratio (normalised) [9] 1.09 | remaining activity [10] 122%
0.17: normalised cell number [9, 17]
active: viability decrease [2] 69.2% | tube area decrease [3] 105% | inhibition of viability [5] 60.8% | viability decrease (inhibition) [7] 58.6% | AC50 [11] 148 nM | AC50 [15] 833 nM

COc1ccc(CCN2CCC(Nc3nc4ccccc4n3Cc3ccc(F)cc3)CC2)cc1
active: viability decrease [2] 108% | tube area decrease [3] 98.1% | inhibition of viability [5] 112% | viability decrease (inhibition) [6] 129% | viability decrease (inhibition) [7] 100%
inactive: insulin secretion stimulation [1] 5.85% | GLP1 secretion stimulation [4] 14% | inhibition [8] 14.2% | red/green cell ratio (normalised) [9] 1.02 | remaining activity [10] 97.7%
1.11: normalised cell number [9, 17]
1.09: normalised cell number [9, 16]

Cc1ccc(C(=O)Nc2ccc(S(=O)(=O)O)c3cc(S(=O)(=O)O)cc(S(=O)(=O)O)c23)cc1NC(=O)c1cccc(NC(=O)Nc2cccc(C(=O)Nc3cc(C(=O)Nc4ccc(S(=O)(=O)O)c5cc(S(=O)(=O)O)cc(S(=O)(=O)O)c45)ccc3C)c2)c1
active: GLP1 secretion stimulation [4] 36.3% | inhibition [8] 27.5% | remaining activity [10] 38.8% | AC50 [11] 14400 nM
0.96 and 1.07: normalised cell number [9, 16]
1.17 and 0.97: normalised cell number [9, 17]
inactive: insulin secretion stimulation [1] 1.6% | viability decrease [2] -23.9% | tube area decrease [3] 6% | inhibition of viability [5] -17.7% | viability decrease (inhibition) [6] -22.7% | viability decrease (inhibition) [7] 8.3% | red/green cell ratio (normalised) [9] 1.23 and 0.9 | outcome [15]

O=C1CCc2cc(OCCCCc3nnnn3C3CCCCC3)ccc2N1
0.94: normalised cell number [9, 17]
inactive: insulin secretion stimulation [1] -1.5% | viability decrease [2] -19.3% | tube area decrease [3] 0.2% | GLP1 secretion stimulation [4] -1.1% | inhibition of viability [5] -0.27% | viability decrease (inhibition) [6] 36.4% | viability decrease (inhibition) [7] -12.1% | inhibition [8] 1.01% | red/green cell ratio (normalised) [9] 1.09 | remaining activity [10] 118% | outcome [11] | outcome [12] | outcome [13] | outcome [14] | outcome [15]
0.86: normalised cell number [9, 16]

CCCCCCCCCCCCCCCCCCOCC(O)CO (stereo unspecified)
active: GLP1 secretion stimulation [4] 30.1%
0.96: normalised cell number [9, 16] | normalised cell number [9, 17]
inactive: insulin secretion stimulation [1] 1.3% | viability decrease [2] -5.2% | tube area decrease [3] 7.6% | inhibition of viability [5] -10.7% | viability decrease (inhibition) [6] 4.8% | viability decrease (inhibition) [7] -8.8% | inhibition [8] -2.18% | red/green cell ratio (normalised) [9] 1

CS(=O)(=O)Nc1ccc([N+](=O)[O-])cc1Oc1ccccc1
1.05: normalised cell number [9, 16]
1.01: normalised cell number [9, 17]
inactive: insulin secretion stimulation [1] 0.6% | viability decrease [2] 7.2% | tube area decrease [3] 11.6% | GLP1 secretion stimulation [4] 0.1% | inhibition of viability [5] 15% | viability decrease (inhibition) [6] 10.5% | viability decrease (inhibition) [7] 17.8% | inhibition [8] 11.1% | red/green cell ratio (normalised) [9] 0.96 | remaining activity [10] 111% | outcome [11] | outcome [12] | outcome [13] | outcome [15]

CC(C)(Oc1ccc(Cl)cc1)C(=O)O
inactive: insulin secretion stimulation [1] -2.3% | viability decrease [2] -12.6% | tube area decrease [3] -2.8% | GLP1 secretion stimulation [4] 4.6% | inhibition of viability [5] 13.2% | viability decrease (inhibition) [6] 12.2% | viability decrease (inhibition) [7] -5.25% | inhibition [8] -17.2% | red/green cell ratio (normalised) [9] 0.77 | remaining activity [10] 92.9%
0.86: normalised cell number [9, 17]
1.11: normalised cell number [9, 16]

CN(C)CCOC(=O)C(c1ccccc1)C1(O)CCCC1 (stereo unspecified)
inactive: insulin secretion stimulation [1] 0.2% | viability decrease [2] -18% | tube area decrease [3] -3.4% | GLP1 secretion stimulation [4] -3.8% | viability decrease (inhibition) [6] 20.7% | viability decrease (inhibition) [7] 31.8% | inhibition [8] -0.0978% | red/green cell ratio (normalised) [9] 1.07
active: inhibition of viability [5] 50.1%
1.42: normalised cell number [9, 16]
1.52: normalised cell number [9, 17]

CCN(CC)CCOC(=O)C(c1ccccc1)c1ccccc1
1.22: normalised cell number [9, 17]
1.02: normalised cell number [9, 16]
inactive: insulin secretion stimulation [1] 13.6% | viability decrease [2] -6.6% | tube area decrease [3] 17.8% | GLP1 secretion stimulation [4] 0.6% | inhibition of viability [5] 8.4% | viability decrease (inhibition) [6] -5.9% | viability decrease (inhibition) [7] 5.6% | inhibition [8] -7.73% | red/green cell ratio (normalised) [9] 1.2

CO[C@@]1(NC(=O)C(C(=O)O)c2ccc(O)cc2)C(=O)N2C(C(=O)O)=C(CSc3nnnn3C)CO[C@@H]21 (stereo partly specified)
inactive: insulin secretion stimulation [1] -0.4% | viability decrease [2] 23.9% | tube area decrease [3] 10.2% | GLP1 secretion stimulation [4] 1.3% | inhibition of viability [5] 2.9% | viability decrease (inhibition) [6] 25.1% | viability decrease (inhibition) [7] -26% | inhibition [8] 3.95% | red/green cell ratio (normalised) [9] 0.93
1.11: normalised cell number [9, 17]
1.2: normalised cell number [9, 16]

Source: PubChem BioAssay
